PubChem BioAssay (Tox21)
Several values for one entry are separate records, joined by “and”; a condition that tells them apart may be missing. Equal entries are not always repeated. A structure can be active in one record and inactive in another. Activity calls are given as the source filed them. A call without a number means that no potency is given here. Unless noted, the call rests on the fitted dose curve; in most records, active means well fitted curve in the direction sought with a large enough effect in the repeat runs; inconclusive means weak or mixed curves; inactive means no such curve, though single readings can be large; an effect the other way counts as inactive or inconclusive.

Assays:
[1] = qHTS assay to identify small molecule antagonists of the glucocorticoid receptor (GR) signaling pathway - cell viability counter screen (AID 720693); further: nearly all actives have a fitted effect of over 55% in size
[2] = qHTS assay to identify small molecule antagonists of the androgen receptor (AR) signaling pathway - cell viability counter screen (AID 743033; further: nearly all actives have a fitted effect of over 45% in size; further: potency means the concentration at half of the fitted maximal effect)
[3] = molecular target: Androgen receptor (Homo sapiens) (UniProt P10275); assay: qHTS assay to identify small molecule agonists of the androgen receptor (AR) signaling pathway using the MDA cell line (AID 743040; further: nearly all actives have a fitted effect of over 20% in size)
Chain of Androgen receptor (Homo sapiens) (P10275 whole entry, looked up): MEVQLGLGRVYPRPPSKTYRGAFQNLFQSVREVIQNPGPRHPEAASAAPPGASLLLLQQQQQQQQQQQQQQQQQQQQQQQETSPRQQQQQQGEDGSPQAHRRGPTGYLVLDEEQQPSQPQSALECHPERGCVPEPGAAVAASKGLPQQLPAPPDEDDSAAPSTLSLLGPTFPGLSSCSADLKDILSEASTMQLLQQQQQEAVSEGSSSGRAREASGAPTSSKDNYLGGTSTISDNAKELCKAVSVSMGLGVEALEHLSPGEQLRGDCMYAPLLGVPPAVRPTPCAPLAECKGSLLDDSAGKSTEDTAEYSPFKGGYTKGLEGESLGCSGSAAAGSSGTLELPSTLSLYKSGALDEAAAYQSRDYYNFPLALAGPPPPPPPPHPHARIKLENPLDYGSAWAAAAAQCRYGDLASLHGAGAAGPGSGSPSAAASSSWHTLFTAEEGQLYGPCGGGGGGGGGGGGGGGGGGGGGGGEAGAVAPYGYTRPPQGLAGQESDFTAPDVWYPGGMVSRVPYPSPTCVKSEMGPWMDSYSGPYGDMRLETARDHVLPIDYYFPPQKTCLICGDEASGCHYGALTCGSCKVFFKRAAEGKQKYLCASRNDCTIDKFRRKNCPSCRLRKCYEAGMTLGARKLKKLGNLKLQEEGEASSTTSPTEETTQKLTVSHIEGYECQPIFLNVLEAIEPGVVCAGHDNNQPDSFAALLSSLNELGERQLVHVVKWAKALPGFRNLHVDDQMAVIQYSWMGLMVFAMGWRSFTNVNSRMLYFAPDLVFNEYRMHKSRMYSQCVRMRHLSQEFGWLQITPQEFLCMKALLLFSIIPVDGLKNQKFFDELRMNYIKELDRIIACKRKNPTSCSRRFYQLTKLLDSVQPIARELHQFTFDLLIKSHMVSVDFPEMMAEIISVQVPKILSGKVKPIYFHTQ
Outline: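 After a 5 h incubation at 37C and 0% CO2, MDA-kb2 reporter cells were dosed with compounds in DMSO and kept 16 h under the same conditions. Luciferase activity was then read as luminescence with ONE-Glo.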

[4] = qHTS assay to identify small molecule antagonists of the androgen receptor (AR) signaling pathway using the MDA cell line - cell viability counter screen (AID 743041; further: nearly all actives have a fitted effect of over 45% in size; further: potency means the concentration at half of the fitted maximal effect)
Outline: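 R1881-driven MDA-kb2 AR-luc cells, 3,000/well, were dosed with library compounds for 16 h; cell health came from CellTiter-Fluor fluorescence in the reporter wells.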

[5] = molecular target: Androgen receptor (Homo sapiens) (UniProt P10275); assay: qHTS assay to identify small molecule antagonists of the androgen receptor (AR) signaling pathway using the MDA cell line (AID 743042; further: nearly all actives have a fitted effect of over 55% in size; further: potency means the concentration at half of the fitted maximal effect)
Outline: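 Antagonist mode: compounds plus R1881 agonist added to MDA-kb2 AR-luc cells, incubated 16 h at 37C. Luciferase reporter luminescence quantified, with multiplexed CellTiter-Fluor readout for cell viability.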

[6] = qHTS assay to identify small molecule antagonists of the thyroid receptor (TR) signaling pathway - cell viability counter screen (AID 743064); further: nearly all actives have a fitted effect of over 50% in size; further: potency means the concentration at half of the fitted maximal effect
Outline: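 GH3.TRE-Luc rat pituitary cells carrying a TRE-luciferase reporter were treated with compound plus 1 nM T3 (final) for 23.5 h at 37 °C. Viability was then read in the same wells by CellTiter-Fluor fluorescence after a further 30 min.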

[7] = qHTS assay to identify small molecule antagonists of the thyroid receptor (TR) signaling pathway (AID 743065); further: nearly all actives have a fitted effect of over 55% in size; further: potency means the concentration at half of the fitted maximal effect
Outline: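 Antagonism measured as loss of luciferase signal in GH3 cells stably carrying a TRE-luciferase reporter, co-treated with compound and T3 (1 nM final) for 23.5 h at 37 C. Viability was read in the same well by CellTiter-Fluor.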

[8] = test system: thyroid hormone receptor (rat, GH3 cells); assay: qHTS assay to identify small molecule agonists of the thyroid receptor (TR) signaling pathway (AID 743066; calls by dose curve)
[9] = molecular target: Estrogen receptor (Homo sapiens) (UniProt P03372); assay: qHTS assay to identify small molecule antagonists of the estrogen receptor alpha (ER-alpha) signaling pathway (AID 743069; active means well fitted curve in the direction sought with a large enough effect in the signal ratio in the repeat runs, not every such curve was filed as active; inconclusive means weak or mixed curves, or effect the other way; inactive means no such curve, though single readings can be large or run the other way; the % refers to the signal ratio)
Chain of Estrogen receptor (Homo sapiens) (P03372 whole entry, looked up): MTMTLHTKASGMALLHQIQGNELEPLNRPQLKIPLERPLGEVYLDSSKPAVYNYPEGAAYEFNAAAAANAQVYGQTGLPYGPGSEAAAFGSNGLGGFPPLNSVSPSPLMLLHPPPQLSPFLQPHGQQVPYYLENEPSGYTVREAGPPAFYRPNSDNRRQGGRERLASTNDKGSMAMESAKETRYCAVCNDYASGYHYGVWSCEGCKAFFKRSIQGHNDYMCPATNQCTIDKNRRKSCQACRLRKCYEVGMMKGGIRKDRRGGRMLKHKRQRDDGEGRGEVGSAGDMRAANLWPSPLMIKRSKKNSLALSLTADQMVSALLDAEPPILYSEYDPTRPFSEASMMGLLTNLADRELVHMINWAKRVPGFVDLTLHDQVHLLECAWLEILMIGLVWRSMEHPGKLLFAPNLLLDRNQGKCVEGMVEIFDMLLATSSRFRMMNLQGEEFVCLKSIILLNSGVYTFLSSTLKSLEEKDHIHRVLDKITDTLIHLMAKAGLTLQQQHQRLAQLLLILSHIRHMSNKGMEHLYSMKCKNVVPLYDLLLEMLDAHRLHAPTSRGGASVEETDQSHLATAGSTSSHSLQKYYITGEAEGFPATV
Outline: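 Compound effects are measured against 17beta-estradiol stimulation in HEK293 cells with a UAS-controlled beta-lactamase reporter for ER-alpha. Exposure lasts 18 hr at 37C; LiveBLAzer B/G FRET substrate follows for 2 hr at room temperature.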

[10] = qHTS assay to identify small molecule antagonists of the estrogen receptor alpha (ER-alpha) signaling pathway - cell viability counter screen (AID 743074; calls by dose curve;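 further: HEK293 cells carrying ER-alpha-UAS-bla reporter stimulated with 17beta-estradiol; nearly all actives have a fitted effect of over 45% in size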; further: potency means the concentration at half of the fitted maximal effect)
[11] = molecular target: Estrogen receptor (Homo sapiens) (UniProt P03372); assay: qHTS assay to identify small molecule agonists of the estrogen receptor alpha (ER-alpha) signaling pathway (AID 743075; calls by dose curve; further: potency means the concentration at half of the fitted maximal effect)
[12] = molecular target: Estrogen receptor (Homo sapiens) (UniProt P03372); assay: qHTS assay to identify small molecule agonists of the estrogen receptor alpha (ER-alpha) signaling pathway using the BG1 cell line (AID 743079); further: nearly all actives have a fitted effect of over 20% in size; further: potency means the concentration at half of the fitted maximal effect
[13] = qHTS assay to identify small molecule antagonists of the estrogen receptor alpha (ER-alpha) signaling pathway using the BG1 cell line (AID 743080; calls by dose curve;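 further: BG1 cells stimulated with 17beta-estradiol alongside compound; nearly all actives have a fitted effect of over 25% in size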; further: potency means the concentration at half of the fitted maximal effect)
Outline: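 Luminescence from a 4×ERE-luciferase reporter in BG1-Luc-4E2 cells served as read-out. Cells, pre-cultured 5 days in stripped-serum phenol-red-free medium, were exposed to compound with 17beta-estradiol co-stimulation for 21.5 h at 37 C.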

[14] = qHTS assay to identify small molecule antagonists of the estrogen receptor alpha (ER-alpha) signaling pathway using the BG1 cell line - cell viability counter screen (AID 743081);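 further: compound given together with 17beta-estradiol as the ER stimulus; nearly all actives have a fitted effect of over 45% in size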; further: potency means the concentration at half of the fitted maximal effect
Aromatase (Homo sapiens) = Aromatase (Homo sapiens) (UniProt P11511); assay: qHTS assay to identify aromatase inhibitors (AID 743083); further: nearly all actives have a fitted effect of over 55% in size; further: potency means the concentration at half of the fitted maximal effect
Chain of Aromatase (Homo sapiens) (P11511 whole entry, looked up): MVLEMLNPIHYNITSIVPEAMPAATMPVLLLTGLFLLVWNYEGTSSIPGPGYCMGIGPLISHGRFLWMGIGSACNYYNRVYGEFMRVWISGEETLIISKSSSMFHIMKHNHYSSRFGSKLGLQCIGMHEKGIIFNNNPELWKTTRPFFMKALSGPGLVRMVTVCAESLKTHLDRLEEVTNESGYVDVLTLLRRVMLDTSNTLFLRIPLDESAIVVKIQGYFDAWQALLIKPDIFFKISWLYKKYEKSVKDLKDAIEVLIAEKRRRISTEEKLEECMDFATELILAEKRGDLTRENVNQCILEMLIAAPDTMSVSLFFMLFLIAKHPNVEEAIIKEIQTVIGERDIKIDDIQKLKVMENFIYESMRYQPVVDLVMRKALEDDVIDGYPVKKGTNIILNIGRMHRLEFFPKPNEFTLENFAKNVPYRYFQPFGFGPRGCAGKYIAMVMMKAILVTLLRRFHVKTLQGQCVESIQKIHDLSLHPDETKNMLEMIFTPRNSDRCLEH

[15] = qHTS assay for identifying genotoxic compounds that show differential cytotoxicity against isogenic chicken DT40 cell lines with known DNA damage response pathways - Rev3 mutant cell line (AID 743014); further: nearly all actives have a fitted effect of over 55% in size; further: potency means the concentration at half of the fitted maximal effect
[16] = qHTS assay for identifying genotoxic compounds that show differential cytotoxicity against isogenic chicken DT40 cell lines with known DNA damage response pathways - Rad54/Ku70 mutant cell line (AID 743015); further: nearly all actives have a fitted effect of over 60% in size; further: potency means the concentration at half of the fitted maximal effect
[17] = qHTS assay for identifying genotoxic compounds that show differential cytotoxicity against isogenic chicken DT40 cell lines with known DNA damage response pathways - wild type cell line (AID 743012); further: nearly all actives have a fitted effect of over 60% in size; further: potency means the concentration at half of the fitted maximal effect
Outline: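 First, wild type DT40 cells were plated at 300 per well and equilibrated about 0.5 h at 37 C/5% CO2. Next, compounds in DMSO were added and exposure lasted 40 h. Finally, CellTiter-Glo was added for 30 min at room temperature and luminescence recorded.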

[18] = molecular target: Androgen receptor (Homo sapiens) (UniProt P10275); assay: qHTS assay to identify small molecule agonists of the androgen receptor (AR) signaling pathway (AID 743036; active means well fitted activation curve with a large enough effect in the signal ratio in the repeat runs, with a control signal flat, not every such curve was filed as active; inconclusive means weak or mixed curves, or effect the other way; inactive means no such curve, though single readings can be large or run the other way; the % refers to the signal ratio)
Outline: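 HEK293 cells stably carrying a UAS-driven beta-lactamase reporter (GeneBLAzer AR-UAS-bla-GripTite) were plated at 2,000 cells/well, rested 4 h at 37C, then exposed to compounds in DMSO for 16 h. LiveBLAzer B/G FRET substrate was added for 2 h at room temperature; fluorescence read.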

[19] = molecular target: Androgen receptor (Homo sapiens) (UniProt P10275); assay: qHTS assay to identify small molecule antagonists of the androgen receptor (AR) signaling pathway (AID 743035; active means well fitted inhibition curve with a large enough effect in the signal ratio in the repeat runs, not every such curve was filed as active; inconclusive means weak or mixed curves, or effect the other way; inactive means no such curve, though single readings can be large or run the other way; the % refers to the signal ratio; further: potency means the concentration at half of the fitted maximal effect)
Outline: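 Beta-lactamase FRET read (2 h RT incubation with LiveBLAzer B/G) following 16 h of compound plus R1881 treatment of AR-UAS-bla HEK293 cells, which had been pre-incubated 4 h at 37C.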

Row | SMILES | Potency [1] | Potency [2] | Potency [3] | Potency [4] | Potency [5] | Potency [6] | Potency [7] | Potency [8] | Potency [9] | Potency [10] | Potency [11] | Potency [12] | Potency [13] | Potency [14] | Potency (Aromatase (Homo sapiens)) | Potency [15] | Potency [16] | Potency [17] | outcome [18] | Potency [19]
1 | N#CCC#N | inactive | inactive | inactive | inactive | inactive | 61.1 µM (active) | 48.6 µM (active) | inactive | inactive | inactive | inactive | inactive | inactive | inactive | inactive |  |  |  |  | 
2 | Clc1cc(C(Cl)(Cl)Cl)cnc1Cl |  | inactive |  | inactive |  |  | 38.6 µM (active) | inactive |  | inactive | inactive | inactive |  | inactive | 24.3 µM (active) | inactive | inactive |  |  | 
3 | O=S1(=O)OC(c2cc(Br)c(O)c(Br)c2)(c2cc(Br)c(O)c(Br)c2)c2ccccc21 |  | inactive | inactive | 62.8 µM (active) |  | 49.9 µM (active) | 28.1 µM (active) | inactive |  |  | inactive |  |  | 22.3 µM (active) | 22.3 µM (active) | 28.1 µM (active) | 25 µM (active) | 31.5 µM (active) |  | 
4 | Cc1cc(=O)[nH]o1 | inactive | inactive | inactive | inactive | inactive | inactive |  |  | inactive | inactive | inactive | inactive | inactive | inactive | inactive |  |  |  | inactive | 
5 | II | inactive | inactive | inactive | inactive | inactive | inactive | inactive | inactive | inactive | inactive | inactive | inactive | inactive | inactive |  |  |  |  |  | inactive
6 | ClP(Cl)(Cl)(Cl)Cl | inactive | inactive |  |  |  |  |  | inactive | inactive | inactive | inactive | inactive | inactive | inactive | inactive |  |  |  |  | 
7 | CCCC(Cn1cncn1)c1ccc(Cl)cc1Cl (centres undefined) |  |  |  |  |  |  | 61.1 µM (active) | inactive |  |  |  |  |  | inactive | 12.2 µM (active) | 6.11 µM (active) | 10.9 µM (active) |  |  | 
8 | IC(I)=C(I)I |  | 12.3 µM (active) | inactive |  | 19.3 µM (active) | 7.7 µM (active) | 6.11 µM (active) | inactive |  | inactive | inactive |  | 9.69 µM (active) | inactive | 6.86 µM (active) | 1.22 µM (active) | 1.22 µM (active) |  | inactive | 
9 | COCCOCCO |  | inactive |  | inactive |  | 30.6 µM (active) | 48.6 µM (active) | inactive | inactive |  | inactive | inactive | inactive |  | inactive |  | 61.1 µM (active) |  |  | 
10 | CC(C)(C)C(O)C(Oc1ccc(Cl)cc1)n1cncn1 (centres undefined) |  | inactive |  |  |  |  |  | inactive |  |  |  |  |  |  | 21.1 µM (active) | 32.5 µM (active) | 45.8 µM (active) |  |  | 
11 | N#Cc1cc(I)c(O)c(I)c1 |  | 49 µM (active) | inactive |  |  |  | 27.3 µM (active) | inactive |  |  |  |  |  | inactive |  | 68.6 µM (active) |  |  |  | 
12 | O=C(CCl)c1ccc(Cl)cc1Cl |  | inactive | inactive | inactive | inactive | 1.33 µM (active) and 4.33 µM (active) and inactive | 1.5 µM (active) and 3.44 µM (active) | inactive | inactive | 38.9 µM (active) | inactive | inactive | inactive | inactive | inactive | 1.06 µM (active) and 2.73 µM (active) and 17.1 µM (active) | 944 nM (active) and 2.43 µM (active) | 668 nM (active) and 1.72 µM (active) | inactive | 
13 | OC(c1ccc(Cl)cc1)(c1ccc(Cl)cc1)c1cccnc1 |  | 54.9 µM (active) | inactive | inactive | 61.1 µM (active) | 61.1 µM (active) |  | inactive |  | inactive | inactive |  | inactive | inactive |  | 8.63 µM (active) | 8.63 µM (active) | 9.69 µM (active) | inactive | 34.7 µM (active)
14 | CCCN(CC1CC1)c1c([N+](=O)[O-])cc(C(F)(F)F)cc1[N+](=O)[O-] |  | inactive |  | inactive |  |  |  | inactive | inactive | inactive | inactive | inactive | inactive | inactive | inactive | inactive | inactive |  |  | 
15 | C=CC[C@]1(O)CC[C@H]2[C@@H]3CCC4=CC(=O)CCC4=C3C=C[C@@]21C |  | inactive |  | inactive |  | inactive |  | inactive |  |  | 1.69 µM [inconclusive] (active) | 1.33 µM (active) | 29.8 µM (active) | inactive |  | 16.8 µM (active) | 10.6 µM (active) | 9.44 µM (active) |  | 
16 | O=C(O)C1(c2ccc3c(c2)OC[C@H](Cc2ccc(-c4ccccc4)cc2)[C@H]3O)CCCC1 |  |  |  |  |  | 61.1 µM (active) | 54.5 µM (active) |  |  | 54.9 µM (active) |  |  |  | inactive | inactive | 61.1 µM (active) | 61.1 µM (active) | 61.1 µM (active) |  | 
17 | CN1C(=O)C(O)N=C(c2ccccc2)c2cc(Cl)ccc21 (centres undefined) | inactive | inactive |  | inactive |  |  |  |  | inactive | inactive | inactive |  |  | inactive | inactive |  |  |  |  | 
18 | C[N+](C)(C)CCCl |  | inactive | inactive | inactive | inactive | inactive |  | inactive | inactive | inactive |  | inactive | inactive | inactive | inactive | inactive | inactive | inactive |  | inactive
19 | CCCCC(O)(Cn1cncn1)c1ccc(Cl)cc1Cl (centres undefined) |  | 48.9 µM (active) | inactive | inactive |  |  | 61.1 µM (active) |  |  | inactive | inactive |  | 54.4 µM (active) |  | 48.5 µM (active) | 13.7 µM (active) | 13.7 µM (active) | 15.3 µM (active) | inactive | 17.4 µM (active)
20 | CC(=O)c1cc2c(cc1C)C(C)(C)C(C)CC2(C)C (centres undefined) | inactive | inactive |  | inactive |  | inactive | inactive | inactive |  | inactive |  |  |  | inactive | 54.5 µM (active) |  |  |  |  | 
